This note sets out measurements from PubChem BioAssay (NCI).

The panel holds about 83,000 compounds, 20% with a hit somewhere; the sample as a whole holds those more often.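 A percent growth of 40 corresponds to 60% growth inhibition; 0 means no net growth; -100 means all cells died. Active threshold: below 10.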 Unmarked numbers belong to inactive results. Calls of active or inactive are those of the source.

The assay relates to HCT-15 colon. The assay can be described thus: NCI-60 one-dose screen, 48 h (100 = growth as untreated, 0 = no growth, -100 = all killed). To be noted: 10 µM unless noted.
As to `COC1NC(Cl)=C(C#N)C(C#N)(C#N)C1(C)C` (stereo unspecified), the growth was 121%.

For `COc1ccccc1C(=O)Nc1cccc(-c2cc(=O)c3c(OC)c(OC)c(OC)cc3o2)c1`, the growth is 41.5%. As for `C=C(NC(=O)[C@H](C(C)C)N(C)c1cccc2[nH]ccc12)C(=O)OC`, the figure is 95.7%.

Turning to `Cc1nc2c(nnn2-c2ccccc2)c2nc(-c3ccccc3)oc(=O)c12`, the growth was 101%.

Turning to `CCCCCCCCCC[N+](C)(C)C`, the growth is 39.3%. For the molecule `CCOC(=O)c1ccc2n1CCCc1cnc(NC(C)=O)nc1-2`, the growth is 107%. On to `O=S(=O)(O)c1ccc2c(c1)Sc1cc(S(=O)(=O)O)ccc1O2`, for which the growth is 113%.

Regarding `COc1cc(/C=C/C(=O)c2ccc(F)cc2)ccc1OCCCCOc1cc2c(cc1OC)C(=O)N1CCCC1C=N2` (stereo unspecified), the growth was -46.3% (active). With `COC(=O)C(C)[C@H]1CC[C@@H]2[C@]1(C)CC=C1[C@]23C=C[C@]2(C[C@@H](OC(C)=O)CC[C@]12C)C(C(=O)OC)C3C(=O)OC` (stereo partly specified) the figure was 61.5%.

On to `COc1ccc2cnc(N)c(C#Cc3cc(C(=O)Nc4ccc(CN5CCN(C)CC5)c(C(F)(F)F)c4)cnc3C)c2c1`, for which the growth is 43.5%. With `COc1cccc2c1nc1cccc(OC)c1[n+]2[O-]` the figure was 47.4%. As for `O=C1/C(=N\c2cc(=O)[nH]n2S(=O)(=O)c2ccccc2)Nc2ccccc21`, the figure is 100%. As for `c1ccc(Nc2ccccn2)cc1`, the figure is 96.2%; as for `COc1ccc(OC)c(Cn2cc3c(c2)-c2oncc2CC3)c1`, 31.1%; as for `O=C1C(=O)c2ccccc2C(O)=C1CCCc1ccc(C2CCCC2)cc1`, 19.6%. `CCCOC(=O)c1c(C)n(C)c2scc[n+]12`: the growth is 85.2%. `COc1cc(-c2nc3c(c(C)nc4c3nnn4-c3ccccc3)c(=O)o2)cc(OC)c1OC`: the growth was 113%. Regarding `COC(=O)Nc1nc2ccc(C(=O)c3ccccc3N(C)C3COC3)cc2[nH]1`, the growth is 23.5%. As for `COc1cc(Cn2ccc3c2-c2oncc2CC3)cc(OC)c1`, the figure is 27.2%; as for `c1ccc(Nc2ncc3c(n2)-c2cccn2CC3)cc1`, 32.9%.

Consider `N=c1c2c(=O)n3c(nc2nc2sc4ccc(Cl)cc4n12)-c1ccccc1Sc1ccccc1-3`, for which the growth was 13.6%.

As to `NC(=O)CC(NC(=O)COc1ccc(Cl)cc1Cl)C(=O)O` (stereo unspecified), the growth was 112%.

Regarding `C=C(C)[C@@H]1CC[C@]2(COC(=O)c3ccccc3C(=O)O)CC[C@]3(C)[C@H](CC[C@@H]4[C@@]5(C)CCCNC(C)(C)[C@@H]5CC[C@]43C)[C@@H]12`, the growth was 58%. As for `C/C=C(/C)C(=O)OC1C=C(CO)C(=O)C(OC(=O)/C(C)=C\C)C1C(C)C` (stereo unspecified), the growth is -49.3% (active).

For `CC(=O)OC1CC2C3CCC4C[C@@H](NC(=O)C=C(C)C)CC[C@]4(C)C3CC[C@]2(C)[C@H]1C(C)N(C)C` (stereo partly specified), the growth was -38.7% (active). In the case of `CC(=O)/C(=C/c1ccc(-c2ccccc2)cc1)C(=O)c1ccccc1`, the growth was 66.9%.
